# Source: the supplement of paper PMC6555819
# Experiments:
# Test in all cases: PBM binding z-score (relative to random genomic background probes); higher = stronger binding; sequences stand for … in GC…GCGATTGACAGCGTAGAATGAAGG
# [1] = tested on: RARb homodimer (NR concentration 270 nM)
# Procedure, shortened: (§1)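 Scanned fluorescence from custom Agilent 4×180K protein-binding microarrays was regression-normalized. Binding z-scores use random background probes as reference. Ligand-free nuclear receptor dimers were incubated on the arrays for 1 h and detected with antibodies against each partner (one per run).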
# [2] = tested on: RARg:RXRa (NR concentration 270 nM, RXRa partner concentration 90 nM)
# Procedure, shortened: as §1
# [3] = tested on: RARg homodimer (NR concentration 270 nM)
# Procedure, shortened: as §1
# [4] = tested on: RXRa DBDmut IVT, anti-RXR (DBD mutation: RXRa K156A/R161A, NR concentration 90 nM)
# Procedure, shortened: as §1
# [5] = tested on: RXRa homodimer (NR concentration 180 nM)
# Procedure, shortened: as §1
# [6] = tested on: THRa:RXRa (NR concentration 90 nM, RXRa partner concentration 90 nM)
# Procedure, shortened: as §1
# [7] = tested on: THRa homodimer (NR concentration 90 nM)
# Procedure, shortened: as §1
# [8] = tested on: VDR:RXRa (NR concentration 270 nM, RXRa partner concentration 90 nM)
# Procedure, shortened: as §1
# [9] = tested on: VDR homodimer (NR concentration 270 nM)
# Procedure, shortened: as §1
Sequence,PBM binding z-score [1],PBM binding z-score [2],PBM binding z-score [3],PBM binding z-score [4],PBM binding z-score [5],PBM binding z-score [6],PBM binding z-score [7],PBM binding z-score [8],PBM binding z-score [9]
CCTACTGGGCCATTCAGAGGTCATTAATCATATG,3.81,4.21,2.91,0.793,3.48,3.13,1.35,3.64,3.11
CCTACTGGGCCAAAAAAGTCATTGATGCCGATAA,-0.0259,-0.155,0.0325,-0.134,-0.184,-0.184,-0.612,-0.174,-0.687
CCGACTGGGGCATAATGTTACCATAAGCCAGCCC,-0.153,0.0195,0.3,-0.127,0.021,-0.493,-0.413,-0.48,-0.295
AATACAGGGTCATCGTAGGCCAGAGTCCGCACAG,3.75,5.73,5.28,3.35,6.62,4.68,1.62,5.19,3.38
TAGCCTAGGTCATTCAGGGGCCAGTATAGAAAGC,3.29,6.13,4.44,1.6,2.84,3.45,0.509,3.26,1.32
CGTCAAAGTTCAACAAAGGTAACGTAAAGCACGC,4.37,5.63,6.4,4.53,4.82,4.66,0.367,4.46,3.16
CGTCGAAGTTCAAGGTAACGTAACAGAAAGCAGC,1.95,2.79,3.25,3.69,2.21,2.07,0.792,2.09,1.74
CGTCCAAGGTCAATGCTAGGTCAGAGAAAGCATT,5.02,7.59,7.07,3.6,6.03,4.58,3,4.76,2.77
GGAACGAGGGCAAATTTGATAGCATCTGTCGACG,0.969,1.06,1.73,2.41,0.93,0.959,-0.432,0.619,0.807
CAAACTAGGTCACCGGAAGGTGAAAGTCCGCATG,4.38,6.41,5.87,1.3,4.7,4.01,2.37,3.4,0.904
GGAACGAGGGCATTCGAGTTGATGGCATGGCGAT,0.552,1.05,1.17,3.15,0.655,2.96,-0.631,3.36,3.46
CGTCCAAGTTCAAGGTCAGTGAAAGAGACTCGAA,4.11,4.76,5.33,4.51,3.82,3.56,2.47,3.88,4.98
TAGCCTAGGTCATTCAGTGGCCAGTATAGAAAGC,2.59,4.43,3.96,1.92,2.63,2.55,0.351,2.43,1.24
GTCCCAAGGTGAATAGGTCGTTGATGAGTAGGCG,2.13,2.88,1.42,-0.179,1.67,2.06,0.76,0.855,0.582
AGAATGAGGTTATGCGTAGATCAGGGAAGAAAGT,0.687,1.51,1.09,1.23,1.99,2.24,0.599,1.15,0.644
GCAGAGAGGTGAAACGCAGGTAACTCAGGGTGGC,1.31,2.59,1.21,0.025,1.79,2.37,0.0883,0.186,-0.369
AAGACAGGGTCACTAGGCCAGAGTAGGTACGAAT,3.02,4.97,4.66,2.26,5.58,3.1,0.755,3.9,1.87
ATATGTAGGTTATCGGGACATTCAGTTTGCGCAT,1.09,0.79,1.16,0.776,1.03,1.72,1.55,1.04,1.48
ACTAGCAGGCCAAGTTTGGGTCACTGAAACAAAG,2.33,2.54,2.01,-0.119,0.982,2.71,1.29,0.731,0.416
TCTGCTAGGTCAACGATGGTCAGCTAGTCTGCTA,3.54,3.9,4.61,0.638,2.5,3.16,0.617,1.43,-0.544
GCTAGTTGGTCAGCAAAAGGTCACACACCGGTCG,5.34,5.94,5.62,-0.0302,6.14,3.41,1.55,4.13,1.55
TCTTGTAAATCAAAGGTTAAGAAAGCCGAAGCCT,1.35,1.39,0.692,0.749,2.24,0.996,-0.284,1.07,-0.116
CTCGAAAGGTCGGTTGAGGTGAGTGTACGGATAA,2.49,2.68,2.86,0.363,2.49,5.02,1.78,2.42,1.29
TCTGCTAGGTAAGTTGGTCAGCTAACGAGCTGCC,-0.545,-0.54,-0.71,0.107,-0.613,-0.549,-0.918,-0.464,-0.989
GCTCGGAGGACAAGGCCAGAGCTTTGTCCGTAGA,0.141,-0.322,-0.004,-1.09,-1.17,0.254,-0.595,-1.03,-0.801
TTACCAAGGTGGGCTGAGGTCGTTGATCCAACTC,1.04,0.249,-0.257,0.273,0.833,3.77,1.5,2.6,2.06
